# In PubChem BioAssay AID680 (PCMD, 2007):
# Out of some 62,000 compounds screened, about 120 (0.19%) were called active. Rule as the data show it: active = inhibition above about 20% (passing the limit was not always enough); inactive = the rest. For the sample, actives were picked, then their nearest neighbours and some compounds at random.
# Biological target: Coagulation factor XI (Homo sapiens) (UniProt P03951)
# Experiment: FXIa protease inhibitors in compound pools, primary screen, biochemical, 10-compound mixtures (AID 680);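 also: each value is inhibition by a whole ten-compound pool holding the compound; 0% = enzyme with no mixture and 100% = wells lacking enzyme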
# Conditions: purified FXIa, fluorogenic substrate, pooled mixtures; at 5 µM; hits give high values
# Coagulation factor XI (Homo sapiens), sequence (P03951 19-387 limits assumed): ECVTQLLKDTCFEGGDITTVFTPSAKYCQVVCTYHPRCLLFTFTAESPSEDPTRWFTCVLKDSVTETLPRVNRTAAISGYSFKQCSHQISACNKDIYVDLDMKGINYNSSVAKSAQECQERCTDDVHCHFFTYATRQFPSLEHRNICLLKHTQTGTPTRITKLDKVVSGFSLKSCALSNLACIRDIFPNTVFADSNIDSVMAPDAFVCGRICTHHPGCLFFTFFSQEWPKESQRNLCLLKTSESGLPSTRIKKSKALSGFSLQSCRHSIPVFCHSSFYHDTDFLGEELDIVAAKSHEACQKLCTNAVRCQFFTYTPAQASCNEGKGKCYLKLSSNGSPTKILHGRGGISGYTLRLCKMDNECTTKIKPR
# Coagulation factor XI (Homo sapiens), sequence (P03951 388-625 limits assumed): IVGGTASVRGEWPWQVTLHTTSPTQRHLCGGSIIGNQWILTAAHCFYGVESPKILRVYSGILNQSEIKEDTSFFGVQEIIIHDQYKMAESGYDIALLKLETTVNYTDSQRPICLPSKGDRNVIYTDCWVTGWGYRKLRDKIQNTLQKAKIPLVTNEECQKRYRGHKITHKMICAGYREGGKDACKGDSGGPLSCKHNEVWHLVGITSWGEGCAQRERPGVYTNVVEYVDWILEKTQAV
row,Compound,inhibition
1,COC(=O)[C@H](Cc1ccccc1)NC(=O)N1CC(C)OC(C)C1 (some centres undefined),-17.5% (inactive)
2,O=C(CSc1nc2c(cnn2-c2ccc(F)cc2)c(=O)[nH]1)N1CCCCCC1,2.05% (inactive)
3,CCOc1ccc(N=C2SC(C(=O)O)CC(=O)N2C)cc1 (centres undefined),-15.5% (inactive)
4,COC(C)(C)[C@]12CC(O)(C(C)C)ON1[C@H]1CCCCC1N2O (some centres undefined),-9.49% (inactive)
5,COc1cccc(Nc2ncccc2C(=O)O)c1,5.89% (inactive)
6,Fc1ccccc1OCCSc1nc2ccccc2o1,5.06% (inactive)
7,CN1CCN(c2cc(=O)n(-c3ccc(Cl)cc3)c(=O)[nH]2)CC1,-10.3% (inactive)
8,Cc1cc(NC(=O)CCC(=O)N(c2ccccc2)C(C(=O)NC2CCCC2)c2ccncc2)no1 (centres undefined),10% (inactive)
9,CC(C)CCNC(=O)CCNS(=O)(=O)c1ccc(Cl)cc1,6.13% (inactive)
10,Brc1cccc(-c2nnc3n2CCC3)c1,2.48% (inactive)
11,CCc1ccccc1N(CC(=O)N1CCN(c2ccccc2F)CC1)S(C)(=O)=O,9.44% (inactive)
12,CCn1cc(C(=O)NCC2CCCO2)c(=O)c2cc(S(=O)(=O)N3CCCCC3)ccc21 (centres undefined),2.28% (inactive)
13,CCc1ccccc1N(CC(=O)NCCSCc1ccco1)S(C)(=O)=O,-9.75% (inactive)
14,CCOC(=O)c1ccc(-n2c(C)nc3c(cnn3-c3ccccc3C)c2=O)cc1,-0.685% (inactive)
15,COc1ccc(CCNS(=O)(=O)c2ccc(C(=O)NCc3ccco3)cc2)cc1OC,2.31% (inactive)
16,C=C(C)COc1ccc(-c2n[nH]c(C)c2-c2ccccc2)c(O)c1,6.11% (inactive)
17,O=C(O)c1ccc(F)c(S(=O)(=O)Nc2ccccc2)c1,7.12% (inactive)
18,O=C(CSc1nnc(-c2ccco2)o1)NCC(=O)c1ccccc1,10.1% (inactive)
19,COC(=O)CN(c1cccc(C(C)=O)c1)S(C)(=O)=O,2.59% (inactive)
20,COC(=O)CNS(=O)(=O)c1ccc(Cc2ccc(S(=O)(=O)NCC(=O)OC)cc2)cc1,13.4% (inactive)
21,CCOC(=O)N1CCC(O)(c2cc(C)c(C)cc2C)CC1,9.28% (inactive)
22,COc1ccc(Cc2nnnn2CC(=O)O)cc1,3.18% (inactive)

row,Compound,inhibition
1,COc1ccc(Cn2c(=O)sc3ccccc32)cc1OC,-0.795% (inactive)
2,O=C(Nc1ccn(Cc2ccc(F)cc2)n1)c1ccncc1,1.2% (inactive)
3,OCCCNC(c1ccccc1)c1ccc(O)cc1 (centres undefined),7.84% (inactive)
4,COc1cccc2c(C)c(C(=O)O)[nH]c12,-18% (inactive)
5,Cc1ccc(S(=O)(=O)C(C#N)c2nc3ccccc3nc2N2CCCC2)cc1C (centres undefined),-0.215% (inactive)
6,CS(=O)(=O)N1CCCC(C(=O)N2CCOCC2)C1 (centres undefined),6.58% (inactive)
7,CCOC(=O)c1c(C)nc(-c2ccccc2)nc1NC(=O)C(C)C,5.54% (inactive)
8,N#CCCn1ncc2ccccc21,-0.96% (inactive)
9,Cn1c(-c2ccc(F)cc2)cnc1SCC(=O)NCc1ccco1,-1.83% (inactive)
10,Cc1nc2nc3c(cn2n1)C(=O)CC(c1ccccc1)C3 (centres undefined),1.31% (inactive)
11,COC(=O)CCNc1ccc2c(c1)OCCO2,-1.79% (inactive)
12,CC1CN(c2cc(=O)n(-c3cccc(Br)c3)c(=O)[nH]2)CC(C)O1 (centres undefined),6.23% (inactive)
13,Cc1cccc2c1N(CC(=O)OC(C)C)C(=O)C2=O,1.41% (inactive)
14,Cc1cn(COC/C=C/c2ccccc2)c(=O)[nH]c1=O,-1.04% (inactive)
15,Cn1c(SCC(=O)OC2CCCCC2)nnc1-c1ccc(S(=O)(=O)N2CCCC2)cc1,-4.25% (inactive)
16,CCCc1nc(N)nc2c1C(=O)CC(C)(C)C2,-0.555% (inactive)
17,O=C(CSc1nnc(-c2ccncc2)n1C1CCCCC1)Nc1ccccc1,8.47% (inactive)
18,O=C(Nc1nnc(CCc2ccccc2)s1)C1CCCO1 (centres undefined),21.3% (active)
19,CCOC(=O)Cn1c(N)c(C(=O)OC)sc1=S,-0.995% (inactive)
20,CCOc1ccccc1NC(=O)Nc1cc(OC)ccc1OC,1.07% (inactive)
21,O=C(c1ccccc1)c1ccc2nc(N3CCCCC3)c3nncn3c2c1,5.07% (inactive)
22,COc1ccc(S(=O)(=O)N2CCCC(C(=O)N3CCN(C)CC3)C2)cc1C (centres undefined),8.05% (inactive)

row,Compound,inhibition
1,COc1ccc(C2N=C(N)N=C(N)N2c2ccccc2)cc1OC (centres undefined),1.53% (inactive)
2,Cc1oc(-c2cccc(Cl)c2)[n+]([O-])c1C,1.39% (inactive)
3,CC1CCN(c2nc3c(c(=O)[nH]c(=O)n3C)n2CCCc2ccccc2)CC1,-1.49% (inactive)
4,O=C(CSC1=Nc2ccccc2C2=NC(c3ccccc3)C(=O)N12)NCC1CCCO1 (centres undefined),2.26% (inactive)
5,COc1ccc(CSc2nc(N3CCOCC3)c3c(c2C#N)CC(C)(C)OC3)cc1,-0.245% (inactive)
6,CCNc1nc(NCC)nc(N(C)n2cnnc2)n1,-3.07% (inactive)
7,CCOC(=O)CSc1nnc(CNC(=O)Cc2ccccc2)n1-c1ccccc1OC,13.1% (inactive)
8,Cc1ccccc1-c1nc(CS(=O)(=O)CC(=O)N2CCc3ccccc3C2)c(C)o1,11.3% (inactive)
9,CN(C)S(=O)(=O)c1ccc(Oc2ccc(S(=O)(=O)N(C)C)cc2)cc1,7.21% (inactive)
10,O=C(NC1CCCCC1)N1CCc2[nH]c3ccccc3c2C1,7.75% (inactive)
11,COc1ccccc1Cn1c(=S)[nH]c2cc(C(=O)N3CCN(C)CC3)ccc2c1=O,5.3% (inactive)
12,Cc1cc(NS(=O)(=O)c2ccccc2)no1,7.83% (inactive)
13,O=C(OC(C(=O)NC1CCCC1)c1ccc(F)cc1)c1ccno1 (centres undefined),7.23% (inactive)
14,Cc1cc(C(=O)N2CCN(c3ccccn3)CC2)c(C)o1,8.12% (inactive)
15,COc1cccc2c(=O)n(CC(=O)N3CCCCCC3)ccc12,-15.3% (inactive)
16,N#Cc1nc(Cc2cccc3ccccc23)oc1NCc1ccc2c(c1)OCO2,3.7% (inactive)
17,Fc1ccc(-c2nnc(CSc3nnc(-c4ccc5c(c4)OCO5)o3)o2)cc1,0.485% (inactive)
18,CCOC(=O)Cn1c(=O)oc2cc(S(=O)(=O)NCC3CCCO3)ccc21 (centres undefined),5.99% (inactive)
19,COc1ccccc1CNC(=O)CCCn1c(=O)c2ccccc2n(CC(=O)NC2CCCC2)c1=O,0.555% (inactive)
20,CCNC(=O)CCc1nc(-c2ccc(C(C)(C)C)cc2)no1,-1.14% (inactive)
21,CCc1c(C)n([O-])c2c([n+]1=O)CCCCC2,5.37% (inactive)
22,N=c1c2c3c(sc2ncn1CCCN1CCOCC1)CCCCC3,42.3% (inactive)

row,Compound,inhibition
1,CCOC(=O)N1CCC(NC(=O)C(C)n2c3ccccc3c3cnn(C)c(=O)c32)CC1 (centres undefined),-52.1% (inactive)
2,CCN1C(=O)/C(=C2\SC(N3CCCCC3)=NC2=O)c2ccccc21,-7.47% (inactive)
3,COc1cc2cc(CN(CCN3CCCC3)C(=O)Nc3ccccc3Cl)c(=O)[nH]c2cc1OC,2.35% (inactive)
4,COc1ccccc1-c1cc(C(=O)N2CCCCC2)no1,3.06% (inactive)
5,Cc1cc(NC(=O)CN2CCCCC2C)nc2c1c(=O)oc1ccccc12 (centres undefined),11.6% (inactive)
6,CCCc1[nH]nc2c1C(c1ccc(Br)s1)C(C#N)=C(N)O2 (centres undefined),7.01% (inactive)
7,O=S(=O)(NCCNS(=O)(=O)c1ccccc1)c1ccccc1,-3.77% (inactive)
8,O=C(Cn1cnc2c(cnn2-c2ccc(F)cc2)c1=O)NCCc1ccccc1,-10.3% (inactive)
9,CCCCN(C)C(=O)C1CCN(Cc2ccccn2)CC1,-2.55% (inactive)
10,CCC(CC)C(=O)Nc1cc(C(=O)OC)cc(C(=O)OC)c1,-1.44% (inactive)
11,CC(C)(C)c1ccc(C(=O)NCCC(=O)NCc2ccco2)cc1,3.48% (inactive)
12,O=C1CC2(CCCCC2)Oc2ccc(OCC(=O)N3CCOCC3)cc21,4.52% (inactive)
13,O=c1c2ccccc2nnn1CSc1nc2sc3c(c2c(=O)n1CC1CCCO1)CCC3 (centres undefined),0.04% (inactive)
14,c1ccc2c(CNn3cnnc3)cccc2c1,7.96% (inactive)
15,O=C(Cn1nnc(-c2ccc(CN3CCOCC3)cc2)n1)NC1CCCCC1,4.01% (inactive)
16,Cc1ccc(C(=O)O)cc1S(=O)(=O)NCC1CCCO1 (centres undefined),8.82% (inactive)
17,CCOC(=O)c1c(-n2cnnn2)sc(C)c1C,13.6% (inactive)
18,COC(=O)c1ccc(CN(c2ccccc2OC)S(=O)(=O)c2cccs2)o1,-7.66% (inactive)
19,CC(C)CNC(=O)c1cc(-c2ccc(Br)cc2)on1,5.53% (inactive)
20,Cn1c(=NC(=O)c2cnccn2)sc2ccccc21,5.25% (inactive)
21,O=C(CSc1nnc(-c2cccs2)n1-c1ccccc1)N1CCN(C(=O)c2ccco2)CC1,-14.5% (inactive)
22,COC(=O)c1cc(NC2c3ccccc3C(=O)N2c2ccc(Cl)cn2)cc(C(=O)OC)c1 (centres undefined),3.54% (inactive)

row,Compound,inhibition
1,Cc1cc(C)c(C#N)c(SCc2[nH]nc3c2C(c2ccccc2)C(C#N)=C(N)O3)n1 (centres undefined),1.67% (inactive)
2,N#CC(C(N)=O)=C1CCC2(CC1)OCCCCO2,4.44% (inactive)
3,CCOC(=O)C(C(=O)OCC)C(C#N)c1ccccc1 (centres undefined),3.99% (inactive)
4,C=CCn1c(SCc2nnc(-c3ccccc3)o2)nnc1C(O)c1ccccc1 (centres undefined),-17.4% (inactive)
5,Cc1nonc1OCCn1nnnc1N,-1.41% (inactive)
6,O=C(Nc1ccc(-c2nnc(-c3ccccc3)o2)cc1)C1CCCO1 (centres undefined),9.26% (inactive)
7,O=C(Nc1cccc(-c2nnc(-c3ccccc3)o2)c1)C1CCCO1 (centres undefined),-7.16% (inactive)
8,CC12CN(Cc3ccccc3)CC(C)(CN(Cc3ccccc3)C1)C2=NO,-5.8% (inactive)
9,COC(=O)[C@@H](NC(=O)NCc1cccc(OC)c1)C(C)C,-1.25% (inactive)
10,C[N+](C)(C)CCOP(=O)([O-])OC[C@H](O)CO,4.21% (inactive)
11,CCOC(=O)C1=C(C)NC(C)=C(C(=O)OCC)C1C1=COCCO1,-9.31% (inactive)
12,CC(C)(C)Oc1ncc(Br)c(OC(C)(C)C)n1,-2.49% (inactive)
13,COC(=O)C1=C(C)N(C)C(C)=C(C(=O)OC)C1c1cccc(Br)c1,4.43% (inactive)
14,CC1(C)Oc2ccc(C(=O)N3CCOCC3)cc2N(CC(=O)Nc2ccccc2)C1=O,7.31% (inactive)
15,COc1cc(=O)[nH]c(=O)n1C(=O)Cc1ccccc1,2.34% (inactive)
16,COc1ccc(-c2nnc(SC(C)C#N)o2)cc1 (centres undefined),-13.7% (inactive)
17,CCCCCCC(=O)N(O)C1CC(=O)N(c2ccccc2)C1=O (centres undefined),1.64% (inactive)
18,COc1ccc(NC(=O)c2c(SC)nsc2SC)cc1,4.24% (inactive)
19,C=CCNC(=O)C12CC3CC(C1)CC(C(=O)NCC=C)(C3)C2,4.77% (inactive)
20,COC(=O)c1c(NC(=O)c2cccs2)sc2c1CCCC2,5.01% (inactive)
21,CCOc1ccc(/C(O)=C2/C(=O)C(=O)N(Cc3cccnc3)C2c2ccc(N(C)C)cc2)c(C)c1 (centres undefined),-2.04% (inactive)
